According to ChEMBL document CHEMBL1961873, “Compounds: GSK PKIS; Assays: Nanosyn kinase panel” (2012):

Key:
[1] = target: Mitogen-activated protein kinase 3 (Homo sapiens) (UniProt P27361); details: at 1 µM;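 note: values are mean percent inhibition of MAPK3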
[2] = target: SRSF protein kinase 3 (Homo sapiens) (UniProt Q9UPE1); details: at 0.1 µM
[3] = target: SRSF protein kinase 3 (Homo sapiens) (UniProt Q9UPE1); details: at 1 µM
[4] = target: Mitogen-activated protein kinase 14 (Homo sapiens) (UniProt Q16539); details: at 0.1 µM
[5] = target: Mitogen-activated protein kinase 14 (Homo sapiens) (UniProt Q16539); details: at 1 µM
[6] = target: Mitogen-activated protein kinase 11 (Homo sapiens) (UniProt Q15759); details: at 0.1 µM
[7] = target: Mitogen-activated protein kinase 11 (Homo sapiens) (UniProt Q15759); details: at 1 µM
[8] = target: T1, Mitogen-activated protein kinase 13 (Homo sapiens) (UniProt O15264); details: at 0.1 µM
T1 sequence (whole entry): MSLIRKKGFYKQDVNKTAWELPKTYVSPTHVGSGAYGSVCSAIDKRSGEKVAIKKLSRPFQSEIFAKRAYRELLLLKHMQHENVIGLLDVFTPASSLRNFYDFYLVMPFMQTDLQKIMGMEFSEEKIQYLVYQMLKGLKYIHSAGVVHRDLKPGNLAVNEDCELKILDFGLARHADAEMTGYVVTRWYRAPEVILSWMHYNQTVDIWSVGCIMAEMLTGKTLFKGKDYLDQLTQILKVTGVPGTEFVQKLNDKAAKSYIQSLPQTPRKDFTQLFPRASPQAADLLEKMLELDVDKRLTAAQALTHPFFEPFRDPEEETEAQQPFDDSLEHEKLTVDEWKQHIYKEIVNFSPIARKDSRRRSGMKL

[9] = target: T1, Mitogen-activated protein kinase 13 (Homo sapiens); details: at 1 µM
[10] = target: T2, Mitogen-activated protein kinase 12 (Homo sapiens) (UniProt P53778); details: at 0.1 µM
T2 sequence (whole entry): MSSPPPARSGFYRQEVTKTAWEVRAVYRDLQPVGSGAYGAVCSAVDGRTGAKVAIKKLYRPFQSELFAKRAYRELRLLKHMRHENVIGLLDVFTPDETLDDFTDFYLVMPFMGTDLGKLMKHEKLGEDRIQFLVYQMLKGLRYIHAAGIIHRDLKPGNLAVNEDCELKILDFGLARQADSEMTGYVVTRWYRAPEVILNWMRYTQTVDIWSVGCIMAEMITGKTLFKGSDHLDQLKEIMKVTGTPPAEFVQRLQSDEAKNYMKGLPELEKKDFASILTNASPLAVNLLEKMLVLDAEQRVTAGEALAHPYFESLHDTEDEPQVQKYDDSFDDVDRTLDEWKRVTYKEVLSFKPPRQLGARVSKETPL

[11] = target: T2, Mitogen-activated protein kinase 12 (Homo sapiens); details: at 1 µM
[12] = target: SRSF protein kinase 1 (Homo sapiens) (UniProt Q96SB4); details: at 0.1 µM
[13] = target: SRSF protein kinase 1 (Homo sapiens) (UniProt Q96SB4); details: at 1 µM
[14] = target: Phosphatidylinositol 4,5-bisphosphate 3-kinase catalytic subunit alpha isoform (Homo sapiens) (UniProt P42336); details: at 0.1 µM
[15] = target: Phosphatidylinositol 4,5-bisphosphate 3-kinase catalytic subunit alpha isoform (Homo sapiens) (UniProt P42336); details: at 1 µM
[16] = target: T3, Phosphatidylinositol 4,5-bisphosphate 3-kinase catalytic subunit delta isoform (Homo sapiens) (UniProt O00329); details: at 0.1 µM
T3 sequence (whole entry): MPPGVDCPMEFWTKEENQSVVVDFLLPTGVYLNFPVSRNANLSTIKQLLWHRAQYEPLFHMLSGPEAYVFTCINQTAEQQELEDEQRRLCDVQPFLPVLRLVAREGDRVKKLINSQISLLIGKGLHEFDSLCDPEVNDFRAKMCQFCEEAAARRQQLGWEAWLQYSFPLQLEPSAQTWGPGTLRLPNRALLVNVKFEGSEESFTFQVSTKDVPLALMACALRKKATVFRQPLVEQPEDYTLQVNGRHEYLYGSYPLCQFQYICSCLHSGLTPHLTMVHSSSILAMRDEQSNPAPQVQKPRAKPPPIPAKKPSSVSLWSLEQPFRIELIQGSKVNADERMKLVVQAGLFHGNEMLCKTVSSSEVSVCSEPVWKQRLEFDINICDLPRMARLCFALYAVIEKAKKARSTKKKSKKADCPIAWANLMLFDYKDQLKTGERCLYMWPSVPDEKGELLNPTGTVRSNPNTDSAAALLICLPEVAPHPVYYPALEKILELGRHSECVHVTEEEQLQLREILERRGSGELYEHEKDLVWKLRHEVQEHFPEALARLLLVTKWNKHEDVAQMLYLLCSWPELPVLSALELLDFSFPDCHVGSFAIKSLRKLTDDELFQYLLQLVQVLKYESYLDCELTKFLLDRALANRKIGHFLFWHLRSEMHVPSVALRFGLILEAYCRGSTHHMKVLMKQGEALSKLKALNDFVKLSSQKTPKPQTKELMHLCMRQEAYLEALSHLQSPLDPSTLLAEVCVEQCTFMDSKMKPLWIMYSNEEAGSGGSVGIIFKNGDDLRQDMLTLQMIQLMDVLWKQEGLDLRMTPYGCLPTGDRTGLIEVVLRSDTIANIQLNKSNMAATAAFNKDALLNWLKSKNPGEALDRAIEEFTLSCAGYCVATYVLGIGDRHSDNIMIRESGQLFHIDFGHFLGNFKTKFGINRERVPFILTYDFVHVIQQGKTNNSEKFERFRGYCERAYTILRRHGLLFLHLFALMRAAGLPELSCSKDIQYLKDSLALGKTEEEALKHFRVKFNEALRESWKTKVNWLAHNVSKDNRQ

[17] = target: T3, Phosphatidylinositol 4,5-bisphosphate 3-kinase catalytic subunit delta isoform (Homo sapiens); details: at 1 µM
[18] = target: Phosphatidylinositol 4-kinase beta (Homo sapiens) (UniProt Q9UBF8); details: at 0.1 µM
[19] = target: Phosphatidylinositol 4-kinase beta (Homo sapiens) (UniProt Q9UBF8); details: at 1 µM
[20] = target: Sphingosine kinase 1 (Homo sapiens) (UniProt Q9NYA1); details: at 0.1 µM;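 note: mean percent inhibition of SPHK1 activity, measured within the GSK PKIS screening panel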
Chain of Sphingosine kinase 1 (Homo sapiens) (Q9NYA1 whole entry): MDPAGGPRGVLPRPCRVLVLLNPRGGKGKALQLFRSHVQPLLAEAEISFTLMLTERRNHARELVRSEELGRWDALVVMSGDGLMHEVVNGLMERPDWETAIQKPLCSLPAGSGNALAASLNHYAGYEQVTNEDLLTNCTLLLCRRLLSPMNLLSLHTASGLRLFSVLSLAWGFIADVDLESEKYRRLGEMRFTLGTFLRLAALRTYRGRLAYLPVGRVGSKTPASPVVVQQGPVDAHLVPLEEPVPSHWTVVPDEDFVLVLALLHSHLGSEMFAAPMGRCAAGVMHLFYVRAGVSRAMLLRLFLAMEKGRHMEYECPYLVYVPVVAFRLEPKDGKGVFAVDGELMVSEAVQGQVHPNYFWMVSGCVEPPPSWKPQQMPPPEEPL

Chain of SRSF protein kinase 1 (Homo sapiens) (Q96SB4 whole entry, canonical isoform): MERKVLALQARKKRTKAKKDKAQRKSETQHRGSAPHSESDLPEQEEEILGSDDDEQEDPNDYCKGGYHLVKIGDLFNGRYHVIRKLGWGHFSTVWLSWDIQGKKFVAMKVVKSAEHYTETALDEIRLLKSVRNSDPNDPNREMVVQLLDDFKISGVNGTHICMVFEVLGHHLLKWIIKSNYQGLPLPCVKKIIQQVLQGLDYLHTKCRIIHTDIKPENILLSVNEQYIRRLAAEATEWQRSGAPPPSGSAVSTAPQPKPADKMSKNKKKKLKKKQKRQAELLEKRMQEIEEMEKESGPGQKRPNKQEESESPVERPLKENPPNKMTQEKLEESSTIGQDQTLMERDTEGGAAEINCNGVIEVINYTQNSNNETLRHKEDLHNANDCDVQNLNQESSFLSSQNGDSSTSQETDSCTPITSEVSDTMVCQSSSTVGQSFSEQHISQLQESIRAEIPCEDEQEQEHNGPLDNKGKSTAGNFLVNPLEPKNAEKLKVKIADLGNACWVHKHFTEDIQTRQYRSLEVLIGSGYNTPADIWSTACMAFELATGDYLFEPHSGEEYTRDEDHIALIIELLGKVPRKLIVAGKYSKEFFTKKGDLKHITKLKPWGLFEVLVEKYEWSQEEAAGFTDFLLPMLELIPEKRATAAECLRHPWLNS
Chain of Phosphatidylinositol 4,5-bisphosphate 3-kinase catalytic subunit alpha isoform (Homo sapiens) (P42336 whole entry, canonical isoform): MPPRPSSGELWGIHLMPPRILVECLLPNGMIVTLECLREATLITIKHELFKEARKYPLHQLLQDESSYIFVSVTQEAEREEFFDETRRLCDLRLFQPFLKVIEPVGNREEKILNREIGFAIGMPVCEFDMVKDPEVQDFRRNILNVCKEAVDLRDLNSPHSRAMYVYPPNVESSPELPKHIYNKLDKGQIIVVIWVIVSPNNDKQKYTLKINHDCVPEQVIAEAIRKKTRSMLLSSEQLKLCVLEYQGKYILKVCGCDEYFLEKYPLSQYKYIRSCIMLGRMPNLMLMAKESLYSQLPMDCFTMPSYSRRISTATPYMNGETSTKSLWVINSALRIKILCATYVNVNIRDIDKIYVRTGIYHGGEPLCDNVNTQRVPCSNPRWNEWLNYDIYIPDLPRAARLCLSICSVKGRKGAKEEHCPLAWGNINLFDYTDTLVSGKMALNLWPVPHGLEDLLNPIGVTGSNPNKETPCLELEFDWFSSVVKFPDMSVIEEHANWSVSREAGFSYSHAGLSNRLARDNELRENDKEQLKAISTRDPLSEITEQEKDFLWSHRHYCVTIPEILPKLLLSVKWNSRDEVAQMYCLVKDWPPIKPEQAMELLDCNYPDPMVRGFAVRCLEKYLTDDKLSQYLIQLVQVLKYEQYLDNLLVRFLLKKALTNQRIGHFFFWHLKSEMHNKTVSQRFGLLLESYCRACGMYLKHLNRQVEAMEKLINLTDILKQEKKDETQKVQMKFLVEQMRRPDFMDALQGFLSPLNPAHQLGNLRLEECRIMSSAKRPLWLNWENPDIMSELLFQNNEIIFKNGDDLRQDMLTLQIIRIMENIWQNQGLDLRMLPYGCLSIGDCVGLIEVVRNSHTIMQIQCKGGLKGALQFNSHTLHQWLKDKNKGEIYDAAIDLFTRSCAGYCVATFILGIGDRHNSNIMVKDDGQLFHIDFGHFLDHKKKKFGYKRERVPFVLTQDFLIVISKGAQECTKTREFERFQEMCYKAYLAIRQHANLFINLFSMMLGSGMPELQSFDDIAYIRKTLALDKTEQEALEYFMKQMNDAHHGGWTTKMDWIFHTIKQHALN
Chain of Mitogen-activated protein kinase 3 (Homo sapiens) (P27361 whole entry): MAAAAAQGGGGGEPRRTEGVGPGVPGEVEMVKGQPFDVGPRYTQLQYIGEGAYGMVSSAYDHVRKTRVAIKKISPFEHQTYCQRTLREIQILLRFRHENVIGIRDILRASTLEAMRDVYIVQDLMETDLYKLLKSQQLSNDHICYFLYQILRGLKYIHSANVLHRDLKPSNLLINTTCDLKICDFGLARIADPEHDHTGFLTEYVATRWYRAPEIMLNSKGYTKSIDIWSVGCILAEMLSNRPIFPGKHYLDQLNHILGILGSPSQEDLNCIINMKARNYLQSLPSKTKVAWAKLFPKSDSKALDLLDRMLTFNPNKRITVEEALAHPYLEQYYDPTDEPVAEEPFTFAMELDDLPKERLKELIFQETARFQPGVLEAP
Chain of Mitogen-activated protein kinase 14 (Homo sapiens) (Q16539 whole entry): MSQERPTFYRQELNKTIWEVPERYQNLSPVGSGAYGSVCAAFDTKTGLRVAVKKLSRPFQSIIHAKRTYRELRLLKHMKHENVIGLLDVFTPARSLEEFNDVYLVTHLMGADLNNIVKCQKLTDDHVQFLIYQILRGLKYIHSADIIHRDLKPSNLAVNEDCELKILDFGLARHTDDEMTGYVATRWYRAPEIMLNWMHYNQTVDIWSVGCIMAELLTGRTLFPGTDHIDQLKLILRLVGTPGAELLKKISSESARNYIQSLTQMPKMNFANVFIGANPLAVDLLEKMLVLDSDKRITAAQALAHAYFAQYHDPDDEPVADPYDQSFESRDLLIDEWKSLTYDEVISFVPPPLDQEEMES
Chain of Mitogen-activated protein kinase 11 (Homo sapiens) (Q15759 whole entry): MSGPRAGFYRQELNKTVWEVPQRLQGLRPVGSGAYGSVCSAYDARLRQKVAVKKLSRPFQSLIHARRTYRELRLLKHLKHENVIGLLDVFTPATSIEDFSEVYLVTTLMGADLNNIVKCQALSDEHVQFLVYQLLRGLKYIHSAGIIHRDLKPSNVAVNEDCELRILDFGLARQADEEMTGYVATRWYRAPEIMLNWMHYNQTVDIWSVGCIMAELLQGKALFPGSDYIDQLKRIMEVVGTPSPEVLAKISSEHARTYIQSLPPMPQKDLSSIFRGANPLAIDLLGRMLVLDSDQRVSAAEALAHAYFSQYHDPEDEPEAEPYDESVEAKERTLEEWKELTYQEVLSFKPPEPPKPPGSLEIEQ
Chain of SRSF protein kinase 3 (Homo sapiens) (Q9UPE1 whole entry): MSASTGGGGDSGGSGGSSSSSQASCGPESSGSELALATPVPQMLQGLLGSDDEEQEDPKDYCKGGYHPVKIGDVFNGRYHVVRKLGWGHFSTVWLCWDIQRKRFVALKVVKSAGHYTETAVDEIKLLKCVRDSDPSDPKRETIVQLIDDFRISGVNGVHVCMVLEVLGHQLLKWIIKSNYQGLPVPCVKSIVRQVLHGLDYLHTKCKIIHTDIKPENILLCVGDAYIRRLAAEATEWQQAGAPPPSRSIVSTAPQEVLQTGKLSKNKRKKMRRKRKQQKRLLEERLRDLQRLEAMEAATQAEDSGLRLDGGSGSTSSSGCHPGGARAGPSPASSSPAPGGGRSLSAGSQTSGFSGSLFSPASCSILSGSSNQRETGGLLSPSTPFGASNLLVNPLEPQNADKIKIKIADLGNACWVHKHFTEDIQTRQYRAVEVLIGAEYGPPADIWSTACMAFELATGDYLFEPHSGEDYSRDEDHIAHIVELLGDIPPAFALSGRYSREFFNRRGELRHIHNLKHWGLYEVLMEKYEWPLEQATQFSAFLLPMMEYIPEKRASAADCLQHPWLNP
Chain of Phosphatidylinositol 4-kinase beta (Homo sapiens) (Q9UBF8 2-816 limits assumed): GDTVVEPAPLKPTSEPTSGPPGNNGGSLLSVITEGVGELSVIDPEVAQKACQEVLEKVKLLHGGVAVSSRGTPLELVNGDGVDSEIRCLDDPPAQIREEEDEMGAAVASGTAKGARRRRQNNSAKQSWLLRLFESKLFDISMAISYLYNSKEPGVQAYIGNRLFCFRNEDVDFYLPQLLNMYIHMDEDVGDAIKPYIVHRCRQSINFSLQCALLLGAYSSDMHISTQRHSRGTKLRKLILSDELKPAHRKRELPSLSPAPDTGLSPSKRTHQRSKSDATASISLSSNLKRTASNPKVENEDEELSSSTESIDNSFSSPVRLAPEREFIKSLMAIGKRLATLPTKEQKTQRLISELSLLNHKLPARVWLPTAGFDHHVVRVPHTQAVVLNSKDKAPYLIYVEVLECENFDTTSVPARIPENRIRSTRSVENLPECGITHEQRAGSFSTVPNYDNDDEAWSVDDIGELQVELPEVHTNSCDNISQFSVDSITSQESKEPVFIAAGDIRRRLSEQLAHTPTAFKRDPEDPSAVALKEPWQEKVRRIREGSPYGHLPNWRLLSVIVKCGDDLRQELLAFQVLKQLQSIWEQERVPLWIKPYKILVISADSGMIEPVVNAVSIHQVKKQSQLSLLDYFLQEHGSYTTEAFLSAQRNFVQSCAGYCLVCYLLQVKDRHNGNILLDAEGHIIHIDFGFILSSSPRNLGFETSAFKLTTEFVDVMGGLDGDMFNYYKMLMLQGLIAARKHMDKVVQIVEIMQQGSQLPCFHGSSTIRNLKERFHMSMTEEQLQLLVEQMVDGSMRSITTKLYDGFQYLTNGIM

| Structure (SMILES) | inhibition [1] [%] | inhibition [2] [%] | inhibition [3] [%] | inhibition [4] [%] | inhibition [5] [%] | inhibition [6] [%] | inhibition [7] [%] | inhibition [8] [%] | inhibition [9] [%] | inhibition [10] [%] | inhibition [11] [%] | inhibition [12] [%] | inhibition [13] [%] | inhibition [14] [%] | inhibition [15] [%] | inhibition [16] [%] | inhibition [17] [%] | inhibition [18] [%] | inhibition [19] [%] | inhibition [20] [%] |
| --- | --- | --- | --- | --- | --- | --- | --- | --- | --- | --- | --- | --- | --- | --- | --- | --- | --- | --- | --- | --- |
| CC1=C(C(=O)Nc2ccc3[nH]ncc3c2)C(c2ccc(F)cc2)NC(=O)N1 (centres undefined) | 3.56 | -2.61 | -0.84 | 2.74 | 6.99 | 2.94 | 3.88 | 0.78 | 2.31 | 0.89 | 1.7 | -0.16 | -1.24 | 2.51 | 5.96 | 2.41 | 3.62 | 1.44 | 1.28 | 1.05 |
| CC(=O)Nc1cccc(C#Cc2cncnc2Nc2ccc(OCc3cccc(F)c3)c(Cl)c2)n1 | 1.62 | -0.01 | 3.44 | -0.35 | -1.8 | 0.21 | 3.12 | -1.33 | -1.57 | -2.16 | -1.66 | 1.83 | 6.55 | 1.06 | -3.01 | -2.12 | -0.16 | 2.97 | 0.88 | 0.46 |
| Fc1cccc(COc2ccc(Nc3ncnc4cc(-c5ccc[nH]5)sc34)cc2Cl)c1 | 1.55 | -2.27 | -1.34 | 1.24 | 4.89 | 0.23 | -0.16 | 1.98 | 2.15 | 4.35 | 2.1 | -1.71 | -1.58 | 3.58 | 10.8 | 2.77 | 9.44 | -8.05 | 2.94 | 1.48 |
| c1cnn2ncc(-c3ccnc(Nc4ccc5c(c4)OCCO5)n3)c2c1 | 12 | -0.61 | 1.61 | 7.07 | 13.3 | 3.66 | 9.95 | 4.89 | 16.3 | 0.48 | 6.13 | 0.05 | 2.88 | 7.25 | 30.2 | 4.69 | 26.1 | 1.98 | 9.37 | 1.6 |
| COc1cc(C)c(NC(=O)CN(C)C)cc1Nc1nc(Nc2cccc(F)c2C(N)=O)c2cc[nH]c2n1 | 0.63 | 2.12 | 7.69 | 1.35 | 5.59 | 3.27 | 3.23 | -0.43 | 1.87 | 0.52 | 1.38 | -2.61 | -3.29 | 0.75 | 0.03 | 0.12 | 2.2 | 5.07 | 1.45 |  |
| Cc1cccc(-c2n[nH]cc2-c2ccc3ncccc3n2)n1 | 0.82 | -1.48 | -0.43 | 2.51 | 12 | -0.93 | 0.8 | 1.23 | -0.48 | 0.84 | 0.57 | -1.35 | -1.16 | -0.95 | 1.78 | -0.15 | 0.53 | 1.57 | 4.48 | -2.56 |
| COc1ccccc1Nc1ncc(-c2ccccc2)o1 | 5.55 | -1.49 | 1.35 | 10.4 | 11 | 4.31 | 7.08 | 5.83 | 4.74 | 4.14 | 4.08 | -4.21 | -2.61 | 5.32 | 6.11 | 0.95 | 2.27 | -0.97 | 0.94 | 0 |
